Measurements reported in the supplement of paper PMC8253809.

How the values were obtained:
Assay in all cases: growth inhibition (% activity, log2 RLU normalised to DMSO / staurosporine); higher = more growth inhibition
Details in all cases: 33 µM
DIPGX29 = system: DIPGX29 (H3.3 K27M diffuse intrinsic pontine glioma line)
Method in brief: (§1)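 The growth-inhibition value is the median over replicates. pHGG cell lines and H9-derived neural stem cells on Geltrex-coated 384-well plates received approved drugs by pin tool at a single final concentration of about 33 μM, in triplicate, for 7 days at 37 °C, 5% CO2. CellTiter-Glo luminescence was log2-transformed and normalised per plate to % activity between solvent and positive control wells.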

DIPGX37 = system: DIPGX37 (H3.3 K27M diffuse intrinsic pontine glioma line)
Method in brief: as §1

DIPGX7 = system: DIPGX7 (H3.3 K27M diffuse intrinsic pontine glioma line)
Method in brief: as §1

DIPGX9 = system: DIPGX9 (diffuse intrinsic pontine glioma line)
Method in brief: as §1

HGGX39 = system: HGGX39 (paediatric high-grade glioma line)
Method in brief: as §1

HGGX6 = system: HGGX6 (H3.3 G34R paediatric high-grade glioma line)
Method in brief: as §1

HNSC = system: HNSC
Method in brief: as §1

SUDIPGIV = system: SUDIPGIV (diffuse intrinsic pontine glioma line)
Method in brief: as §1

SUDIPGVI = system: SUDIPGVI (diffuse intrinsic pontine glioma line)
Method in brief: as §1

SUDIPGXIII = system: SUDIPGXIII (diffuse intrinsic pontine glioma line)
Method in brief: as §1

Row | Compound | growth inhibition (DIPGX29) | growth inhibition (DIPGX37) | growth inhibition (DIPGX7) | growth inhibition (DIPGX9) | growth inhibition (HGGX39) | growth inhibition (HGGX6) | growth inhibition (HNSC) | growth inhibition (SUDIPGIV) | growth inhibition (SUDIPGVI) | growth inhibition (SUDIPGXIII)
1 | CN1CC(=O)NC1=N | 1.19% | -0.026% | 4.55% | 2.89% | 6.17% | 2.06% | 10.1% | 2.65% | 3.88% | 1.35%
2 | C#CCC(Cc1cnc2nc(N)nc(N)c2n1)c1ccc(C(=O)N[C@@H](CCC(=O)O)C(=O)O)cc1 (stereo not given in full) | 10.7% | 6.3% | 25% | 9.98% | 22.8% | 24% | 56.1% | 16.5% | 17.6% | 13%
3 | N[C@@H](Cc1ccc(O)c(O)c1)C(=O)O | -0.663% | 0.423% | -0.313% | 0.542% | 2.68% | 1.4% | 0.395% | -0.394% | -1.98% | -0.139%
4 | CN(c1nccc(=O)[nH]1)C1CCN(c2nc3ccccc3n2Cc2ccc(F)cc2)CC1 | 2.38% | 2.96% | 2.33% | 1.85% | 4.67% | 3.86% | 1.95% | 0.631% | 3.14% | -15%
5 | CCNC(=O)CCC/C=C\C[C@@H]1[C@@H](/C=C/[C@@H](O)CCc2ccccc2)[C@H](O)C[C@@H]1O | 0.795% | 0.309% | 1.77% | 0.624% | 3.66% | 1.1% | 1.72% | 0.456% | 0.646% | -0.283%
6 | COc1nc(C)nc(Cl)c1NC1=NCCN1 | -1.42% | -1.39% | -1.95% | -1.31% | 0.125% | -1.01% | -1.76% | -1.72% | -2.98% | -0.769%
7 | COc1cc(NC(C)CCCN)c2ncccc2c1 (stereo not given) | 19.8% | 14% | 29.6% | 24.2% | 13% | 25.5% | 66.1% | 25.4% | 28.3% | 11.9%
8 | CO[C@H]1/C=C/O[C@@]2(C)Oc3c(C)c(O)c4c(O)c(c(/C=N/N5CCN(C6CCCC6)CC5)c(O)c4c3C2=O)NC(=O)/C(C)=C\C=C\[C@H](C)[C@H](O)[C@@H](C)[C@@H](O)[C@@H](C)[C@H](OC(C)=O)[C@@H]1C | 1.87% | 1.82% | 1.73% | 2.34% | 2.99% | 2.94% | 0.219% | -0.888% | 1.12% | 0.627%
9 | CCN1CCCC1CNC(=O)c1cc(S(N)(=O)=O)ccc1OC (stereo not given) | 1.2% | 3.95% | 2.35% | 1.38% | 2.29% | 0.912% | 1.32% | 0.319% | 3.68% | 0.786%
10 | NC(=O)c1ncn([C@@H]2O[C@H](CO)[C@@H](O)[C@H]2O)c1O | 0.0608% | 0.272% | -0.185% | -0.234% | 1.1% | 0.705% | 1.34% | -0.809% | -1.05% | -0.893%
11 | CC(C)(C)CC(C)(C)c1ccc(O)c(Cc2ccc(Cl)cc2Cl)c1 | 1.52% | -4.36% | 1.89% | 0.915% | 0.861% | -1.71% | 13.3% | 3.83% | -0.854% | 3.25%
12 | CCOc1ccc2nc3cc(N)ccc3c(N)c2c1 | -0.121% | 2.61% | 2.68% | 3.22% | -1.26% | 1.77% | 2.09% | 1.88% | -0.000958% | 1.33%
13 | C=CC[C@@H]1/C=C(\C)C[C@H](C)C[C@H](OC)[C@H]2O[C@@](O)(C(=O)C(=O)N3CCCC[C@H]3C(=O)O[C@H](/C(C)=C/[C@@H]3CC[C@@H](O)[C@H](OC)C3)[C@H](C)[C@@H](O)CC1=O)[C@H](C)C[C@@H]2OC | 1.19% | -1.52% | 3.82% | 4.63% | 9.14% | 3.03% | 6.43% | 4.72% | 5.58% | 2.59%
14 | CC(C)C[C@H](NC(=O)[C@H](CCc1ccccc1)NC(=O)CN1CCOCC1)C(=O)N[C@@H](Cc1ccccc1)C(=O)N[C@@H](CC(C)C)C(=O)[C@@]1(C)CO1 | 49.4% | 59.1% | 55.8% | 55% | 51.3% | 57.8% | 56.9% | 55% | 52% | 29.5%
15 | CC[C@H](C)C(=O)O[C@H]1C[C@@H](C)C=C2C=C[C@H](C)[C@H](CC[C@@H]3C[C@@H](O)CC(=O)O3)[C@H]21 | 6.68% | -1.93% | 8.58% | 5.72% | 16.2% | 10.8% | 51.5% | 18.1% | -6.1% | -0.657%
16 | Cc1c(Cl)cccc1Nc1ccccc1C(=O)O | 1.71% | 2.72% | 2.88% | 2.29% | 4.47% | 2.44% | 4.89% | -2.4% | 2.85% | 0.296%
17 | [O-]n1ccccc1=S.[O-]n1ccccc1=S.[Zn+2] | 61.5% | 60.4% | 56.6% | 56.4% | 20.2% | 59.7% | 58.4% | 48.4% | 59.2% | 59.7%
18 | CC1CNc2c(cccc2S(=O)(=O)N[C@@H](CCCNC(=N)N)C(=O)N2CC[C@@H](C)C[C@@H]2C(=O)O)C1 (stereo not given in full) | 0.0741% | 1.59% | -1.49% | 0.277% | -0.0474% | -1.28% | 12.3% | 1.8% | 0.243% | -1.66%
19 | CCN[C@H]1C[C@H](C)S(=O)(=O)c2sc(S(N)(=O)=O)cc21 | 1.81% | -1.68% | 1.05% | 0.778% | 2.3% | 0.627% | 4.56% | -0.668% | 4.36% | 0.067%
20 | COc1ncnc(NS(=O)(=O)c2ccc(N)cc2)c1OC | 0.769% | 2.24% | 1.07% | 2.03% | 0.995% | 1.53% | -1.3% | -0.0587% | -0.393% | 1.69%
